# In all, about 16,000 compounds went through this assay and about 5,800 (36%) were called active. About 23% were inconclusive and are not listed. This is one part of the list. A number with no mark means an inactive call. The call rests on the fitted dose curve; in most records, active means well fitted curve in the direction sought with a large enough effect; inconclusive means small, poorly fitted or top-dose-only effect, or effect the other way; inactive means no such curve, though single readings can be large or run the other way.
# Target: Cytochrome P450 2C19 (Homo sapiens) (UniProt P33261)
# Sequence (P33261 whole entry, looked up): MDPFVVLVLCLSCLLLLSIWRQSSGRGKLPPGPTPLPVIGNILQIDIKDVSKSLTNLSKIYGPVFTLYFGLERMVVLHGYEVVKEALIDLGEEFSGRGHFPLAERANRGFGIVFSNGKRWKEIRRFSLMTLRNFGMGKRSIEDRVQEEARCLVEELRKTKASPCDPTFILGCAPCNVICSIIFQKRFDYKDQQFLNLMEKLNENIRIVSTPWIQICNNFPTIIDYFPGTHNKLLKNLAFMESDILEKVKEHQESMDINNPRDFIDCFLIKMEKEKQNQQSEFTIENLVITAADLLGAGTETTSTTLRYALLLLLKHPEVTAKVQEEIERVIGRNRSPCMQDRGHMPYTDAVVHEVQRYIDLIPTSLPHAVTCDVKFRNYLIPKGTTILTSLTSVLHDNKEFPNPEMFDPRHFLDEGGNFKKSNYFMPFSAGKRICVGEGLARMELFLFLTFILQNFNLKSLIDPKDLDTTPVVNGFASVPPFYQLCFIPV
# Experiment: Cytochrome panel assay with activity outcomes
# Conditions: recombinant CYP, pro-luciferin dealkylation, luminescence, p450-cyp2c19; series mostly up to 57.1 µM; activity, negative = inhibition: at the top concentration
# On the % scale 0 is the no-effect control and ±100 the full control effect.
SMILES,"activity, negative = inhibition",AC50
CC1(C)Cc2c(sc3nc(-c4ccccc4)n(N)c(=O)c23)CO1,–,25.1 µM (active)
O=C(NCCc1ccccn1)c1cc(C(=O)C2CCCCC2)c[nH]1,-14.4%,–
Cc1cccc(Cn2cnc3c(NS(C)(=O)=O)c(C)c(C)cc32)c1,–,3.98 µM (active)
CCOc1ccc(NC(=S)N(Cc2ccc(Cl)cc2)Cc2ccco2)cc1,–,7.94 µM (active)
CSc1ccc(S(=O)(=O)Nc2ccc3c4c(cccc24)CC3)cc1,–,0.447 µM (active)
Cc1cc(N=Cc2c(CO)cnc(C)c2O)c(N=Cc2c(CO)cnc(C)c2O)cc1C.[Zn],-22.1% [at 11.4 µM],–
O=S1(=O)[C@H]([C@H]2CC3c4ccccc4C2c2ccccc23)[C@@H](N2CCCCC2)[C@@H]1c1ccccc1,–,2.51 µM (active)
COc1ccc2[nH]cc(CCNc3ncnc4ccc(-c5ccccc5OC)cc34)c2c1,–,2 µM (active)
N#C/C(=C\c1ccc(O)c(O)c1)C(=O)c1ccc(O)c(O)c1,0.35%,–
N#Cc1cccc(-c2nc(N3CCNCC3)c3ccccc3n2)c1,-10%,–
O=c1cc(CO)oc(CN2CCCC2)c1O,-9.57%,–
CCN(CC)S(=O)(=O)c1cc(C(=O)OC)ccc1Cl,–,11.2 µM (active)
O=c1c(-c2cccs2)nc2cnc(Oc3ccccc3)nc2n1Cc1cccs1,6.36%,–
CCOc1ccc(C(=O)CCC(=O)O)cc1,-28.2%,–
Cc1ccc(S(=O)(=O)N[C@H]2COC(=O)C/C=C\[C@@H](C)COC(=O)C/C=C\[C@@H]2C)cc1,12.1% [at 11.4 µM],–
CCS(=O)(=O)N1CCC(C(=O)NCc2ccccc2OC)CC1,–,39.8 µM (active)
Cc1nn(S(=O)(=O)c2cccs2)c(C)c1Sc1ccc([N+](=O)[O-])cc1,–,0.562 µM (active)
CCCCOC(=O)CSCC(=O)Nc1cc(C)on1,–,8.91 µM (active)
Cc1ccc(S(=O)(=O)NC(=O)NN2C[C@H]3CCC[C@@H]3C2)cc1,-36.1% [at 25.6 µM],–
COC(=O)N1CCC2(CCCN(Cc3nccs3)C2)CC1,–,20 µM (active)
CCOC(=O)c1c(-c2ccc(OC)cc2)csc1NC(=O)CCN1C(=O)c2ccccc2C1=O,–,5.62 µM (active)
CCOC(=O)c1cnn(CCOC(=O)C(C)(C)C)c1NC(=O)C(C)(C)C,–,14.1 µM (active)
O=C(O)CNc1ccc(C(=O)O)cc1,21.5% [at 11.4 µM],–
Cc1ccc(SCc2ccc(C(=O)NCc3ccncc3)cc2)cc1,–,0.355 µM (active)
COCCn1c(C)cc2c(c1=O)C(c1ccccc1F)C(C#N)=C(N)O2 (stereo not drawn),17.4%,–
CCOC(=O)C1=C(C)NC(C)=C(C(=O)OC)[C@@H]1c1cccc([N+](=O)[O-])c1,–,0.126 µM (active)
O=c1ccc(NS(=O)(=O)c2ccccc2)cn1Cc1ccc(Cl)c(Cl)c1,–,0.2 µM (active)
NNC(=O)CCSc1ccccc1,–,3.98 µM (active)

# Source: PubChem BioAssay AID1851 (National Center for Advancing Translational Sciences (NCATS), 2009)
